From PubChem BioAssay
Calls of active or inactive are those of the source. Unless noted, no rule for the calls is given here.

Key:
[1] = A549 cell viability effects, profiling panel, calcein-AM fluorescence, 48 h, basal (AID 1162); conditions: higher = more signal; also: test concentration not given here
[2] = adipocyte viability effects, profiling panel, cell-based, 3T3-L1 adipocytes, calcein-AM fluorescence, 48 h, basal (AID 1163); conditions: 3T3-L1 adipocytes viability, higher = more signal; also: test concentration not given here
[3] = HepG2 cell viability effects, profiling panel, calcein-AM fluorescence, 48 h, basal (AID 1164); conditions: higher = more signal; also: test concentration not given here
[4] = MM1S cell viability effects, profiling panel, calcein-AM fluorescence, 48 h, basal (AID 1165); conditions: higher = more signal;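 also: viability of MM1S multiple myeloma cells under basal unstimulated conditions; test concentration not given here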
[5] = basal RPMI8226 viability, no added stimulus, profiling panel, cell-based, calcein-AM fluorescence, 48 h, PK04 Diversity Set (AID 1166); conditions: RPMI8226 myeloma viability, higher = more signal;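 also: cells grown under basal conditions without added stimulus; test concentration not given here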
[6] = basal HepG2 mitochondrial membrane potential changes, profiling panel, cell-based, JC-1 fluorescence, 24 h, 100 nL compound (AID 1167); conditions: higher = more signal; also: test concentration not given here
[7] = basal 3T3-L1 adipocyte mitochondrial potential changes, profiling panel, cell-based, JC-1 fluorescence, 3T3-L1 adipocytes, 24 h, 100 nL compound (AID 1168); conditions: JC-1 mitochondrial fluorescence, higher = more signal, called active from +8 up or from −8 down; also: test concentration not given here
[8] = basal RPMI8226 mitochondrial membrane potential changes, profiling panel, cell-based, JC-1 fluorescence, 24 h, 100 nL compound (AID 1169); conditions: RPMI8226 myeloma, JC-1 mitochondrial potential fluorescence, higher = more signal; also: test concentration not given here
[9] = basal MM1S mitochondrial membrane potential changes, profiling panel, cell-based, JC-1 fluorescence, 24 h, 100 nL compound (AID 1170); conditions: higher = more signal; also: test concentration not given here
[10] = A549 lung cancer cell viability effects, profiling panel, resazurin fluorescence, 24 h, PK04 Diversity Set (AID 1171); conditions: higher = more signal, called active from +8 up or from −8 down; also: test concentration not given here
[11] = HepG2 liver cancer cell viability effects, profiling panel, resazurin fluorescence, 24 h, PK04 Diversity Set (AID 1172); conditions: higher = more signal; also: test concentration not given here
[12] = basal S. cerevisiae growth modulation, no modifier, primary screen, OD600, strain BY4716, 24 h, basal condition (AID 1173); conditions: OD600, 24 h, higher = more signal, called active from +8 up or from −8 down
[13] = MM1S myeloma cell viability, profiling panel, resazurin fluorescence, basal, 24 h, PK04 Diversity Set (AID 1174); conditions: higher = more signal, called active from +8 up or from −8 down;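 also: MM1S multiple myeloma cell line; test concentration not given here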
[14] = molecular target: Dihydroorotate dehydrogenase (quinone), mitochondrial (Plasmodium falciparum (isolate 3D7)) (UniProt Q08210); assay: PfDHODH enzyme inhibitors, primary screen, biochemical, C-terminal His tag, absorbance 600 nm (AID 1175); conditions: DCIP absorbance 600 nm, higher = more signal, called active from +8 up or from −8 down;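 also: recombinant parasite enzyme with a five histidine tag at its C terminus; test concentration not given here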
Chain of Dihydroorotate dehydrogenase (quinone), mitochondrial (Plasmodium falciparum (isolate 3D7)) (Q08210 whole entry, looked up): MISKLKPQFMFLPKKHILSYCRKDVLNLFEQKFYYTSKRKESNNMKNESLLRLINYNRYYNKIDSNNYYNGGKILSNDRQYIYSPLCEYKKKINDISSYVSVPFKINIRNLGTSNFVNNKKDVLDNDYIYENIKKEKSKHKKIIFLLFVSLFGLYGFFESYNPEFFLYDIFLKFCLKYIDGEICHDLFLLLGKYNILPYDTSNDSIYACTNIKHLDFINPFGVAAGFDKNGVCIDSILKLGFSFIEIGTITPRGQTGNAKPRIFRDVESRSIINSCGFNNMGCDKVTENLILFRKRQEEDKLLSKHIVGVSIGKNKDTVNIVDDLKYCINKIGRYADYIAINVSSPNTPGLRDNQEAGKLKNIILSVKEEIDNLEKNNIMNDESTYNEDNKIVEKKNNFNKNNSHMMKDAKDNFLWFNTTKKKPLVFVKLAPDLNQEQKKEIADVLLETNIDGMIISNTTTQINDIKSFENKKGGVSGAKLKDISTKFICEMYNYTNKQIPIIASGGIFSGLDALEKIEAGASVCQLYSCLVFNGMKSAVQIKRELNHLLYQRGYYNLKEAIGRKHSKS

[15] = P. aeruginosa biofilm formation inhibitors, primary screen, strain PAO1, LB-PBS medium, absorbance 600 nm (AID 1176); also: test concentration not given here; conditions: P. aeruginosa PAO1 growth/biofilm, A600, 12 h; higher = more signal
[16] = S. cerevisiae RM11-1a growth modifiers, primary screen, strain RM11-1a, OD600, basal, 24 h (AID 1177); conditions: OD600, 24 h, higher = more signal, called active from +8 up or from −8 down;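 also: cultures grown under basal conditions with no added stressor; test concentration not given here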
[17] = E. coli acrAB mutant growth effects, primary screen, E. coli filamentation inducers, strain DRC39, OD650, 24 h (AID 1178); conditions: higher = more signal, called active from +8 up or from −8 down;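 also: growth measured as culture turbidity by optical density at 650 nm; test concentration not given here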
[18] = E. coli acrAB mutant growth effects, primary screen, E. coli filamentation inducers, strain DRC39, OD650, 48 h (AID 1179);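 also: screen aims at cell division blockers that make cells filament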; conditions: E. coli DRC39 delta-acrAB growth, higher = more signal, called active from +8 up or from −8 down
[19] = RPMI8226 myeloma cell viability, profiling panel, resazurin fluorescence, basal, 24 h, PK04 Diversity Set (AID 1180); conditions: higher = more signal;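 also: RPMI8826 multiple myeloma cell line at 5000 cells per well; test concentration not given here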
[20] = molecular target: E3 ubiquitin-protein ligase XIAP (Homo sapiens) (UniProt P98170); assay: XIAP binders, primary screen, biophysical, small-molecule microarray, fluorescence 635 nm (AID 1181); conditions: small-molecule microarray binding, higher = more signal;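 also: score merges 667 nm emission and signal to noise over triplicate slides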
Chain of E3 ubiquitin-protein ligase XIAP (Homo sapiens) (P98170 whole entry, looked up): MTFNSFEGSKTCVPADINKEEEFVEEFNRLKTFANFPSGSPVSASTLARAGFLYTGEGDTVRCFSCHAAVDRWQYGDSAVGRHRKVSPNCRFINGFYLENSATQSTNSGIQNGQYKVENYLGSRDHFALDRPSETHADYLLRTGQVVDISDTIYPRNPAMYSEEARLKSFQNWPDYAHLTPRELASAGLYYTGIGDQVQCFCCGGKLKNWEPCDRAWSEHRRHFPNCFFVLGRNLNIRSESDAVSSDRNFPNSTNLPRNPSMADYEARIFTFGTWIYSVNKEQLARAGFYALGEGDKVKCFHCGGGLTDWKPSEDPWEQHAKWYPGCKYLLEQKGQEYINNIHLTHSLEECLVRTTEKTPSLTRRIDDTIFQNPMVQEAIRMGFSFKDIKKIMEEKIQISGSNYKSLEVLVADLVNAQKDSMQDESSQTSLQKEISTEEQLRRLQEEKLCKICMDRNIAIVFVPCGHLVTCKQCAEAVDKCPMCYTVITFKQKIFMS

SMILES | z-score [1] | z-score [2] | z-score [3] | z-score [4] | z-score [5] | z-score [6] | z-score [7] | z-score [8] | z-score [9] | z-score [10] | z-score [11] | z-score [12] | z-score [13] | composite z-score [14] | z-score [15] | z-score [16] | z-score [17] | z-score [18] | z-score [19] | composite z-score [20]
CN(C)C(=O)[C@@]1(Cc2ccccc2CN=[N+]=[N-])N=C(c2ccc(OCCCO)cc2)O[C@H]1c1ccccc1CN=[N+]=[N-] | -0.446 | -0.182 | -1.29 | -1.42 | -3.77 | 1.11 | -1.34 (inactive) | -1.12 | -2.11 | -0.67 (inactive) | -1.43 | 1.12 (inactive) | -2.15 (inactive) | 2.07 (inactive) | 1.35 (inactive) | 2.07 (inactive) | 0.117 (inactive) | -0.435 (inactive) | -3.29 | 0.172
O=C1OCC=C[C@H]2OC34C=CCN(Cn5nnc6ccccc65)C(=O)[C@H]3N(CCCO)C(=O)[C@@H]4[C@@H]12 (stereo not given in full) | -0.267 | 0.832 | -0.64 | 0.266 | 0.0897 | -0.541 | 0.904 (inactive) | -0.252 | -1.33 | -0.813 (inactive) | -0.281 | -0.68 (inactive) | -0.319 (inactive) | -2.85 (inactive) | -0.0684 (inactive) | -0.0325 (inactive) | -1.4 (inactive) | -1.1 (inactive) | -0.509 | -0.105
[N-]=[N+]=NCc1ccccc1C[C@@]1(C(=O)N2CCOCC2)N=C(c2ccc(OCCCO)cc2)O[C@@H]1c1ccccc1 | -1.99 | 1.69 | -1.7 | -3.43 | -4.4 | -0.801 | 0.86 (inactive) | -1.25 | -1.12 | -1.32 (inactive) | -0.932 | -2.93 (inactive) | -4.83 (inactive) | 0.192 (inactive) | 0.593 (inactive) | -0.0165 (inactive) | 0.834 (inactive) | -0.274 (inactive) | -4.29 | 0.284
O=C(CS)NCCCCCNC(=O)[C@@H]1C[C@@H]2C(=O)N3CCC[C@H]3C(=O)N2[C@@H]1c1cccc(OCCO)c1 | -0.174 | 0.195 | 0.451 | -0.304 | -0.799 | 0.266 | 0.0369 (inactive) | -0.00798 | 0.305 | -0.61 (inactive) | -0.514 | 0.196 (inactive) | -0.374 (inactive) | -1.8 (inactive) | 0.711 (inactive) | 0.119 (inactive) | -0.277 (inactive) | -0.141 (inactive) | -0.664 | 0.122
